Bioassay records deposited in PubChem BioAssay by Broad Institute.
A selection follows.
aSyn 5UTR act: Activators via SNCA 5'UTR binding, MLPCN. activity score, % (tested at 7.5 µM), hits read low. alpha-synuclein 5'UTR reporter, activators screen. 300,000 tested, 7.1% active; in the data active = activity score below about -60%
Hits are given with their value.

`c1ccc(CNc2nc3ccccc3[nH]2)cc1` gave aSyn 5UTR act -79.
Screening Nc1ncccc1OCc1ccc(Br)cc1 returned aSyn 5UTR act -159.
`Cn1cnc2cc(NC(=O)c3ccco3)ccc21` gave aSyn 5UTR act -71.
Screening COc1ccc(/C=C2\CCC/C(=C\c3ccc(OC)c(OC)c3OC)C2=O)c(OC)c1OC returned aSyn 5UTR act -71.
`CC(=O)N(C1=C(Cl)C(=O)c2ccccc2C1=O)C1CCCCC1` gave aSyn 5UTR act inactive.
COc1ccccc1-c1nn2c(-c3ccco3)nnc2s1 was read as aSyn 5UTR act -196.
For COc1cccc(C2=CC(c3cc(OC)ccc3OC)n3nnnc3N2)c1 (stereo not drawn) the results were aSyn 5UTR act -165.
For CCN1CCN(C(=O)c2cc3ccc(OC)cc3[nH]2)CC1 the results were aSyn 5UTR act -134.7.
Screening CCOc1ccc(C(=O)Nc2nc3ccccc3[nH]2)cc1OCC returned aSyn 5UTR act -172.
`Cc1ccc(C)c(Cn2nnc(C(=O)Nc3ccc4c(c3)OCCO4)c2N)c1` gave aSyn 5UTR act -106.5.
CCOC(=O)N1CCN(C(=O)CSCC(=O)Nc2nc(-c3ccc(-c4ccccc4)cc3)cs2)CC1 was read as aSyn 5UTR act -125.7.
Cc1ccc2sc(-c3ccc(NC(=O)c4cc(-n5cnnc5)ccc4Cl)cc3)nc2c1 was read as aSyn 5UTR act -153.
Nc1nc(Cl)nc2c1ncn2C1CC(O)C(CO)O1 (stereo not drawn) was read as aSyn 5UTR act inactive.
Screening COc1ccc2nc(NC(=O)c3ccc([N+](=O)[O-])o3)sc2c1 returned aSyn 5UTR act -160.7.
Cc1cccc(NC(=O)c2n[nH]c([N+](=O)[O-])c2Br)c1C was read as aSyn 5UTR act -61.9.
For CCCC12CN3CCN(CC(C3)/C1=N\NC(=O)c1ccccc1N)C2 the results were aSyn 5UTR act -76.1.
O=C(Nc1cccc(-c2cn3c(n2)SCC3)c1)c1ccc2ccccc2n1 was read as aSyn 5UTR act -141.
For Cc1cccc(NC(=O)c2cnc3sccn3c2=O)c1C the results were aSyn 5UTR act -124.3.
For Cc1nc(NC(=S)NC(=O)c2ccccc2)sc1C the results were aSyn 5UTR act -161.
Screening CC1CCc2c(sc(NC(=O)c3nc4ncccn4n3)c2C#N)C1 (stereo not drawn) returned aSyn 5UTR act -147.9.
`Cc1ccc(-c2csc(NC(=O)c3cccc(S(=O)(=O)N4CCN(C)CC4)c3)n2)cc1` gave aSyn 5UTR act -66.
Screening O=C1c2ccccc2NC(c2ccc3c(c2)OCO3)N1O (stereo not drawn) returned aSyn 5UTR act -121.
`CCOC(=O)c1cnc(-c2ccccc2)nc1N(C)C` gave aSyn 5UTR act -241.3.
Screening COc1nc(-c2ccccc2)ccc1-c1noc(-c2ccccc2)n1 returned aSyn 5UTR act -94.
`O=C(c1cc2ccccc2oc1=O)N(Cc1ccccc1)C1CCS(=O)(=O)C1` (stereo not drawn) gave aSyn 5UTR act -88.
For COc1ccc(NC(=O)/C=C/c2ccc3c(c2)OCO3)cc1 the results were aSyn 5UTR act -90.6.
`CN1CCN(/N=C/c2ccc(-c3ccccc3)cc2)CC1` gave aSyn 5UTR act -133.
O=C(N/N=C/c1cc([N+](=O)[O-])ccc1O)c1ccc(COc2ccc3c(c2)CCC3)o1 was read as aSyn 5UTR act inactive.
`Oc1ccc(N=C/C=C/c2cccc(Br)c2)cc1-c1nc2ccccc2s1` gave aSyn 5UTR act -99.
`CCCOC(=O)c1sc2nc3c(cc2c1N)C(=O)CCC3` gave aSyn 5UTR act -152.
Screening CCCCCOC(=O)NCC(O)c1ccccc1 (stereo not drawn) returned aSyn 5UTR act -128.
Screening Cc1ccc(C(=O)NCCc2cccs2)cc1 returned aSyn 5UTR act inactive.
Nc1cc(C2CCCC2)nn1-c1ccccc1 was read as aSyn 5UTR act -128.0.
For Cc1ccc(-c2nc(NCCN3CCOCC3)c3ccccc3n2)cc1 the results were aSyn 5UTR act -138.
For CCOC(=O)c1ccc(N/C=C/C(=O)c2ccco2)cc1 the results were aSyn 5UTR act -85.
Cc1ccc(S(=O)(=O)N2CCCC(C(=O)Nc3ccc(NC(=O)c4ccccn4)cc3)C2)cc1 (stereo not drawn) was read as aSyn 5UTR act -74.
CCN(CC)S(=O)(=O)c1cccc(C(=O)N/N=C/c2cccc(O)c2O)c1 was read as aSyn 5UTR act inactive.
`Cc1nc(NC(=O)C2CC2)sc1C(=O)Nc1ccccc1Cl` gave aSyn 5UTR act -164.
Screening Cc1ccc(-c2csc(NC(=S)NC(=O)c3cccs3)n2)cc1 returned aSyn 5UTR act -77.
For Nc1nnc(SCc2cn3cc(Cl)ccc3n2)s1 the results were aSyn 5UTR act -96.6.
`CC(C)c1nc2oc3c(NCc4ccccn4)ncnc3c2c2c1COC(C)(C)C2` gave aSyn 5UTR act inactive.
`O=C(NCCc1ccc(F)cc1)Nc1ccccc1` gave aSyn 5UTR act -70.
Screening c1ccc(COc2ccc(Nc3ncnc4nc[nH]c34)cc2)cc1 returned aSyn 5UTR act -85.
`Cc1ccc(OCCOc2ccc(Cl)cc2Cl)c([N+](=O)[O-])n1` gave aSyn 5UTR act -88.
`CSc1nc(-c2ccc(Cl)cc2)nn1C(=O)c1ccccc1` gave aSyn 5UTR act -134.
Screening O=C(c1ccc(F)cc1)c1ccc(N2CCCC2)cc1 returned aSyn 5UTR act -147.
Screening COc1ccc(OCc2cc(C(=O)N3CCN(CC4CC4)CC3)no2)c(Cl)c1 returned aSyn 5UTR act -87.
Cc1cccc(-c2nnc(NC(=O)c3cccs3)s2)c1 was read as aSyn 5UTR act -113.4.
`CC(=O)N1CC(=O)N=C1SCC(=O)Nc1nc(C)c(-c2ccccc2)s1` gave aSyn 5UTR act -78.9.
COc1cccc(NC(=O)C(=O)N2CCOCC2)c1 was read as aSyn 5UTR act -172.8.
Screening COc1cc(/C=N/Nc2ccccc2[N+](=O)[O-])ccc1OC(=O)c1ccccc1F returned aSyn 5UTR act -100.
CC(C)(C)C(=O)c1cnc(Nc2ccccc2Cl)s1 was read as aSyn 5UTR act -146.
`O=C1c2ccccc2C(=O)N1CCOc1ccccc1Cl` gave aSyn 5UTR act -105.
CC12COC3(C(=O)Nc4ccc5ccccc5c4)CC1CCC32C (stereo not drawn) was read as aSyn 5UTR act -144.5.
Screening COCCNC(=O)c1cc2oc3ccccc3c2n1C returned aSyn 5UTR act -99.
`O=C(Cc1ccc(Br)cc1)N1CCc2ccccc2C1` gave aSyn 5UTR act -145.
`CCN1CCc2nc(NC(=O)c3ccc4c(c3)OCCO4)sc2C1` gave aSyn 5UTR act -82.9.
`COc1ccc(-c2nn(-c3ccccc3)cc2C#N)cc1` gave aSyn 5UTR act -126.
O=C(CSc1nccn1-c1ccccc1)Nc1ccc2c(c1)OCO2 was read as aSyn 5UTR act -69.
CCOc1ccc2nc(NC(=O)CSc3ccccc3)sc2c1 was read as aSyn 5UTR act -69.
`C/C(CC(=O)Nc1cc(C)cc(C)c1)=N\NC(=O)c1ccccn1` gave aSyn 5UTR act -164.8.
`CC1(C)CNC(=O)c2sc(NC(=O)c3ccccc3)nc2C1` gave aSyn 5UTR act -155.
N#C/C(=C\C=C\c1ccccc1[N+](=O)[O-])C(=O)NC1CCCCC1 was read as aSyn 5UTR act -132.
N/C(=N\OC(=O)c1cccc(F)c1)c1ccccc1 was read as aSyn 5UTR act -331.0.
OCC#CCSc1nnc(-c2ccc(Br)cc2)o1 was read as aSyn 5UTR act -87.
CCOC(=O)N1CC=C2C(C#N)=C(N)C(C#N)(C#N)[C@H](c3ccc(OCC)c(OCC)c3)[C@H]2C1 was read as aSyn 5UTR act -78.
For O=C(Nc1ccccc1)[C@@H]1[C@@H]2C(=O)N(c3ccc(F)cc3)C(=O)[C@@H]2[C@H]2C=CC=NN21 the results were aSyn 5UTR act -68.
